Shown are actives, neighbours in structure and some others; about 0.5% of the full set was active somewhere.
AddAB inh – growth inhibition of E. coli expressing H. pylori AddAB, primary screen, AddAB inhibitor project, absorbance; inhibition, % at 11.9 µM; AID 435030, 2010; actives 0.29% (n = 330,000); in the data active = inhibition above about 12%;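 note: 0% = vehicle wells of infected cells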
E coli growth-1 – E. coli growth inhibition, primary screen, OD600 | actives 0.21% (n = 330,000) | AID 1053175, 2014 | Escherichia coli growth, 23 h; stronger effect = lower value | OD600 absorbance (concentration not given with the values);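 active = OD600 absorbance below the run mean of sample wells minus 3.6 SD, in any replicate, cut at about 0.56 in these data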
E coli growth-2 – E. coli V3065 growth inhibition, primary screen, counter-screen for AddAB inhibitor project, absorbance, OD600; 18 h; inhibition, % at 11.9 µM; actives 0.27% (n = 330,000);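 active = inhibition above the campaign's mean inhibition across all tested compounds plus 3 SD, cut at about 9.9% in these data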;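 note: uninfected addAB+ strain grown without phage in ampicillin broth; 0% = DMSO wells and 100% = ciprofloxacin 0.95 µg/ml wells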
Tat transport – E. coli Tat export inhibitors, primary screen, MC4100, TorA-mCherry reporter, fluorescence, single point. inhibition, % at 10 µM. actives 0.036% (n = 340,000). AID 488895, 2010;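 active = mean replicate inhibition at least 50% and at least half of replicates individually reaching 50%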;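 note: exported cargo escapes ClpAP degradation while cytoplasmic cargo is degraded and loses fluorescence; 0% = median of neutral control wells and 100% = median of NaSCN control wells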
phage Ecoli inh – growth loss of phage-infected E. coli, primary screen, RecBCD inhibitor project, absorbance, with phage, HTS; inhibition, % at 11.9 µM; actives 0.26% (n = 360,000); AID 651602, 2012; in the data active = inhibition above about 11%
AddAB confirm – growth loss of phage-infected E. coli expressing H. pylori AddAB, confirmation, AddAB inhibitor project, absorbance, E. coli V3065, T4 phage, triplicate. actives 64% (n = 880). OD; T4 phage with gene 2 nonsense mutations. inhibition, % at 11.9 µM. shares compounds with AddAB inh;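 active = mean inhibition above a set limit taken from the earlier primary screen, cut at about 13% in these data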;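 note: higher means less bacterial growth since AddAB block lets phage replicate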
RecBCD counter – growth loss of RecBCD+ E. coli with mutant T4 phage, counter-screen for AddAB inhibitor project, absorbance, V66 E. coli | shares compounds with AddAB inh | OD growth | inhibition, % at 11.9 µM | actives 73% (n = 880) | AID 488955, 2010;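 active = mean inhibition above the mean of solvent-only control wells plus 3 SD, cut at about 4% in these data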;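 note: optical density read after an 18 h incubation at 37 °C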
Bact viability – bacterial viability inhibition counter-screen, confirmation, counter-screen for AddAB inhibitor project, absorbance; shares compounds with AddAB inh; absorbance (AddAB counterscreen); inhibition, % at 11.9 µM; actives 35% (n = 880); AID 488956, 2010; in the data active = inhibition above about 25%
* marks the source's active call; other numbers are inactive results; x = no result shown.

SMILES | AddAB inh | E coli growth-1 | E coli growth-2 | Tat transport | phage Ecoli inh | AddAB confirm | RecBCD counter | Bact viability
NS(=O)(=O)c1ccc(NNC(=O)c2ccccc2)cc1 | 1 | 0.63 | 1 | -7 | 2 | x | x | x
Cc1cc(C)c2c(NC(=O)CCl)nn(C)c2n1 | 93* | 0.71 | 65* | 0 | 0 | 2 | 0 | 0
COC(=O)[C@]1(S(=O)(=O)c2ccccc2)CC2ON=C(c3ccc(OC)cc3)C2C1 (stereo partly drawn) | x | 0.68 | x | x | x | x | x | x
CC(CC(O)c1ccc2ccccc2n1)=NO (stereo not drawn) | x | 0.73 | x | x | x | x | x | x
CCOC(=O)N1CCC(N2C(=O)c3ccccc3C2Nc2cc(C)cc(C)c2)CC1 (stereo not drawn) | 4 | 0.71 | 0 | 2 | 1 | x | x | x
COc1ccc(C2CC(=O)C=C(c3ccc(-c4ccccc4)c(F)c3)C2)cc1OC (stereo not drawn) | x | 0.69 | x | x | x | x | x | x
CSC(=S)N/N=C/c1ccc(N(C)C)cc1 | 16* | x | 7 | 5 | 3 | 53* | 7.4* | 30*
CNC[C@H](Cc1ccccc1)NC[C@@H](Cc1cccc2ccccc12)NCCc1ccc(C)cc1 | -2 | x | -2 | 4 | 0 | x | x | x
Cc1ccc(S(=O)(=O)N2CCC(C(=O)NNC(=O)c3ccccc3O)CC2)cc1 | 10 | 0.73 | 6 | -2 | 9 | x | x | x
Cc1ccc(C=NNc2cn[nH]c(=O)n2)o1 | x | 0.69 | x | x | x | x | x | x
CC(Sc1ccsc1[N+](=O)[O-])C(=O)NCc1ccco1 (stereo not drawn) | 14* | 0.69 | 7 | -4 | 6 | 23* | 2 | 11
CC(=O)N(/N=C/c1ccc([N+](=O)[O-])o1)c1nc2ccccc2c(=O)n1-c1ccccc1 | 15* | x | 11* | 6 | 6 | 29* | 3 | 13
Cc1cc(C)nc(SCc2ccc(C(=O)N/N=C/c3cccc(O)c3O)cc2)n1 | 12* | x | 7 | 8 | 5 | -1 | 5.0* | -3
COc1ccc(-c2oc(=O)c3cc(OC)c(OC)cc3c2C#C[C@]2(O)CCC3C4CCc5cc(OC)ccc5C4CC[C@@]32C)cc1 (stereo partly drawn) | x | 0.71 | x | x | x | x | x | x
COc1c(N2CCN[C@H](C)C2)c(F)cc2c(=O)c(C(=O)O)cn(C3CC3)c12 | 102* | x | 103* | x | x | 100* | 100* | 101*
Cc1nnc(SCC(=O)NCc2ccc3c(c2)OCO3)s1 | 19* | 0.68 | 44* | -14 | 1 | -6 | 0 | -4
COc1cccc(C=NNC(=O)CNC(=O)C(c2ccccc2)c2ccccc2)c1O | x | 0.7 | x | x | x | x | x | x
CCn1cc(C(=O)NN)c(=O)c2cc(F)c(N3CCCCC3)cc21 | x | 0.68 | x | -7 | -1 | x | x | x
O=c1c2ccccc2nc(/C=C/c2ccc([N+](=O)[O-])cc2)n1CCCO | -1 | 0.64 | -1 | 11 | 3 | x | x | x
O=C(CCN1CCN(c2ccccc2)CC1)N/N=C/c1ccc([N+](=O)[O-])o1 | 26* | x | 7 | 7 | 7 | 78* | 4 | 7
Cn1cnc(Sc2ncnc3nc[nH]c23)c1[N+](=O)[O-] | 26* | x | 17* | 6 | 11 | 53* | 10* | 33*
COc1ccc(/C=C2\SC(=S)N(CCCC(=O)NNC(=O)c3ccccc3O)C2=O)cc1 | 5 | x | 0 | 3 | 6 | x | x | x
Fc1cccc(C2NN=C(c3ccccc3)S2)c1 (stereo not drawn) | 1 | 0.73 | 2 | -3 | 1 | x | x | x
CSc1nc(N)nc2c1ncn2CC(=O)Nc1ccc(C)c(C)c1 | 15* | 0.63 | 12* | 15 | 9 | 13* | 11* | 7
CC(=O)Nc1ccc(C=NNC(=O)CCN2CCN(c3ccccc3)CC2)cc1 | x | 0.67 | x | x | x | x | x | x
O=C1C=C(O)c2c(O)cc(O)c(O)c2C1=O | 13* | 0.77 | 9 | 22 | 10 | 14* | 9.8* | 14
